Assay results taken from PubChem BioAssay (NCI).
The panel holds about 83,000 compounds, 20% with a hit somewhere; the sample as a whole holds those more often.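 Step 1: grow cells in 96-well plates. Step 2: add test compound at a single concentration. Step 3: incubate 48 h. Step 4: record percent growth.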 Calls of active or inactive are those of the source. The calls were made as follows: active = growth percent below 10; inactive = the rest.

Legend:
Assay in all cases: NCI-60 one-dose screen, 48 h (100 = growth as untreated, 0 = no growth, -100 = all killed)
Conditions in all cases: 10 µM unless noted
HT29 colon = tested on: HT29 colon
SNB-75 CNS = tested on: SNB-75 CNS
SNB-19 CNS = tested on: SNB-19 CNS
U251 CNS = tested on: U251 CNS
PC-3 prostate = tested on: PC-3 prostate
SK-MEL-5 melanoma = tested on: SK-MEL-5 melanoma
UACC-62 melanoma = tested on: UACC-62 melanoma
LOX IMVI melanoma = tested on: LOX IMVI melanoma
SK-MEL-28 melanoma = tested on: SK-MEL-28 melanoma

Measured: growth

N#CCCc1c[nH]c2ccccc12
inactive: HT29 colon 91.1% | SNB-75 CNS 76.4% | SNB-19 CNS 105% | U251 CNS 91.3% | PC-3 prostate 78.6% | SK-MEL-5 melanoma 92.1% | UACC-62 melanoma 98.6% | LOX IMVI melanoma 90.5% | SK-MEL-28 melanoma 106%

CCOC(=O)C1=C(C(=O)c2ccc(Br)cc2)C(c2ccc(Br)cc2)NC(=S)N1 (stereo unspecified)
inactive: HT29 colon 104% | SNB-75 CNS 93.1% | SNB-19 CNS 100% | U251 CNS 95.8% | PC-3 prostate 98.1% | SK-MEL-5 melanoma 103% | UACC-62 melanoma 94.8% | LOX IMVI melanoma 94% | SK-MEL-28 melanoma 105%

CC[C@@H]1NC(=O)[C@@H]2CCCCN2C(=O)[C@@H]2CCCN2C(=O)[C@@H](NC(=O)[C@H](Cc2cc(F)cc(F)c2)NC(=O)Nc2ccc(C3CC3)cc2F)[C@H](C)OC(=O)[C@@H]2C[C@@H](C)CN2C1=O
active: HT29 colon 4.98% | SK-MEL-5 melanoma -45% | UACC-62 melanoma 7.28%
inactive: SNB-75 CNS 10.4% | SNB-19 CNS 15.7% | U251 CNS 24.5% | PC-3 prostate 12.5% | LOX IMVI melanoma 16.4% | SK-MEL-28 melanoma 13.5%

COc1ccc2c(c1)C(C)Cc1c(ncnc1-n1cnc3ccccc31)N2C (stereo unspecified)
inactive: SNB-75 CNS 37.5% | SNB-19 CNS 33.4% | U251 CNS 21.4% | PC-3 prostate 17.5% | SK-MEL-5 melanoma 11.2% | UACC-62 melanoma 39% | LOX IMVI melanoma 26.6% | SK-MEL-28 melanoma 59.5%
active: HT29 colon -17.8%

CCCCN(CC)CC(CC)Nc1cc(OC)cc2cccnc12 (stereo unspecified)
inactive: HT29 colon 103% | SNB-75 CNS 100% | SNB-19 CNS 110% | U251 CNS 101% | PC-3 prostate 96.5% | SK-MEL-5 melanoma 99.9% | UACC-62 melanoma 106% | LOX IMVI melanoma 114% | SK-MEL-28 melanoma 121%

CCCCC1COc2cccc3c2N1C=C/C3=C\C(=O)n1ccc2ccccc21 (stereo unspecified)
inactive: HT29 colon 43.9% | SNB-75 CNS 14.5% | SNB-19 CNS 84.9% | U251 CNS 76.5% | PC-3 prostate 65.9% | SK-MEL-5 melanoma 78.5% | UACC-62 melanoma 56.3% | LOX IMVI melanoma 76% | SK-MEL-28 melanoma 92.5%

Nc1ccc2c(c1)Cc1cc(NC(=O)C(F)(F)F)ccc1-2
inactive: HT29 colon 90.8% | SNB-75 CNS 98.6% | SNB-19 CNS 101% | U251 CNS 96.2% | PC-3 prostate 99.5% | SK-MEL-5 melanoma 98.4% | UACC-62 melanoma 93.7% | LOX IMVI melanoma 102% | SK-MEL-28 melanoma 102%

Cn1cc(-c2noc(-c3cn(C)c4ncccc34)n2)c2cc(Cl)ccc21
inactive: HT29 colon 83.1% | SNB-75 CNS 101% | SNB-19 CNS 100% | U251 CNS 95.6% | PC-3 prostate 89.3% | SK-MEL-5 melanoma 94.7% | UACC-62 melanoma 93.1% | LOX IMVI melanoma 93.4% | SK-MEL-28 melanoma 93%

O=C1NC(=O)C(Cc2ccccc2)(Cc2ccccc2)N1
inactive: HT29 colon 94.1% | SNB-75 CNS 85.2% | SNB-19 CNS 95.2% | U251 CNS 101% | PC-3 prostate 83.2% | SK-MEL-5 melanoma 94.3% | UACC-62 melanoma 97% | LOX IMVI melanoma 89.4% | SK-MEL-28 melanoma 119%
